According to PMC7819943, “Rice protein-binding microarrays: a tool to detect cis-acting elements near promoter regions in rice”:
Whole data set: some 39,000 sequences, median “fluorescence intensity (a.u.)” near 4,300, cut for the highest 2% near 39,000. Shown is part of a subset that was picked to be rich in the highest values.

Each sequence was assayed against T1, OsSMF1 (Oryza sativa, UniProt Q6ZLB0 1-436) (assay: protein-binding microarray (RPBM); PBS, 2% BSA, 51.3 ng/ul salmon testes DNA, 50 uM zinc acetate, 200 nM TF, 25 C, 1 h; high values mean tight binding). Conditions: protein: recombinant; tags: N-terminal polyhistidine and DsRed monomer fusion (pET32a); chain copies: 2; label: CyDye5-dUTP incorporated in the synthesized complementary strand; 3' TTTTT single-stranded linker to array surface; dsDNA, one strand shown.
T1 sequence: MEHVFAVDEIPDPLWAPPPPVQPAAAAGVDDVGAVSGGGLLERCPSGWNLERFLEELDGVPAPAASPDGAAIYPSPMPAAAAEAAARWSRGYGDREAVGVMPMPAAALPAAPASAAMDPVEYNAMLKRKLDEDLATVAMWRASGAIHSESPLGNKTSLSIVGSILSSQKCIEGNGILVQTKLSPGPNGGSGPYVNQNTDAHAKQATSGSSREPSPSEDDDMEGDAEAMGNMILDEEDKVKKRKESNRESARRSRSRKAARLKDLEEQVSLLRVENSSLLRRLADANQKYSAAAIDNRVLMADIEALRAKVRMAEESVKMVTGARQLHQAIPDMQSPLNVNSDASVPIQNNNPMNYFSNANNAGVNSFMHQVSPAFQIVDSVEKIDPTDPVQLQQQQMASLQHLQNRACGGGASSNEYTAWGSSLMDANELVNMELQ
Method in brief: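 Transcription factors, each fused N-terminally to a polyhistidine tag and DsRed, were expressed in E. coli BL21-CodonPlus and purified on Ni–NTA. A custom Agilent array was made double-stranded by primer extension with Cy5-dUTP and blocked with 2% BSA. It was incubated with 200 nM protein in PBS, 2% BSA, salmon testes DNA and 50 µM zinc acetate at 25 °C for 1 h, then washed. The binding signal is per-feature fluorescence intensity (arbitrary units) read on an Axon 4000B scanner.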

Sequence	binding signal
AGCTTCAGGAGTTCTTGTCACGTCTCGAGGAAGAGAGGCTCGGAGTCACCTAGTGCAG	3740 fluorescence intensity (a.u.)
GGGCGGAGCGGGGCGGAGGGAGAGGAGGGAGAGGAGGGAGCGGAGTCACCTAGTGCAG	4920 fluorescence intensity (a.u.)
GACCAAGATGACAAAGATTACTATTATACTGATGATAACCCGGAGTCACCTAGTGCAG	34100 fluorescence intensity (a.u.)
CTTGGCCCAGAAACAACACACACACTCAAATCTGGATCCACGGAGTCACCTAGTGCAG	3790 fluorescence intensity (a.u.)
TCTATATTCTACTCAATGCTTGGTTCTAAATTGGCCTCAACGGAGTCACCTAGTGCAG	24700 fluorescence intensity (a.u.)
TGGCTCCCACGTTAACTTAGCCGCCACGTCAGCTAAAACCCGGAGTCACCTAGTGCAG	46600 fluorescence intensity (a.u.)
AGTAGTGAGGTTGAGGCATAAGTACATTGAATTGAATTGACGGAGTCACCTAGTGCAG	44100 fluorescence intensity (a.u.)
AAGAGCGTTTAAACAAGCTGTGGAGTCAGCAGATAGATTACGGAGTCACCTAGTGCAG	3940 fluorescence intensity (a.u.)
TCTCCTCTCGCTCTCGCCATCTCGCCGCCGGCCTCCTCCACGGAGTCACCTAGTGCAG	3240 fluorescence intensity (a.u.)
AATTACCACCCTAACTCAATTAGAAGCGGTTTTCAGCCTACGGAGTCACCTAGTGCAG	52400 fluorescence intensity (a.u.)
GTATCCATTCCTGCAAATCCAAGTTGGCAATTCCGAGGGCCGGAGTCACCTAGTGCAG	3340 fluorescence intensity (a.u.)
GTCTTCACAAATCCGATGACGCCACGTCATCTATCCGGCCCGGAGTCACCTAGTGCAG	46400 fluorescence intensity (a.u.)
ACACTGCCACGTCAGCGCCACGTTAGCAAAACCGTCCTCCCGGAGTCACCTAGTGCAG	35500 fluorescence intensity (a.u.)
TGGTACAAGGATTTGTCCTGTCAACATGGCAATCCTCTGCCGGAGTCACCTAGTGCAG	3360 fluorescence intensity (a.u.)
CAAGTCCAAGAGCACCATAAGCTAGTGACACATAGAGCCCCGGAGTCACCTAGTGCAG	4140 fluorescence intensity (a.u.)
GCGTGGCCACATCAGCCTCCTCTCTCCCTTCCTCATCTCTCGGAGTCACCTAGTGCAG	14700 fluorescence intensity (a.u.)
ATAACGGTGCTAATCTACTGGTGACTGTGCCTGGTGGTGGCGGAGTCACCTAGTGCAG	4380 fluorescence intensity (a.u.)
TGTGGTGGCGAGCGGCACGGAGGCGGGGCGGTGGAGGGAGCGGAGTCACCTAGTGCAG	3980 fluorescence intensity (a.u.)
ATACTTGGACTATTCTCTTTCGGAAACTTGACTAGTTACACGGAGTCACCTAGTGCAG	43200 fluorescence intensity (a.u.)
TTAATGATTTTATTTGAATGGATCAGGGTCCAATTTGCTGCGGAGTCACCTAGTGCAG	55800 fluorescence intensity (a.u.)
CAGGCCGGAAACCGGCCGAGCCCACCCATTAGAAAGGACGCGGAGTCACCTAGTGCAG	22900 fluorescence intensity (a.u.)

Sequence	binding signal
CTATGTTTTACACTTACACTCCTATCAAAATCCTACGTTTCGGAGTCACCTAGTGCAG	22600 fluorescence intensity (a.u.)
CTTCAGTTATGTTAATTACATGTCATTTGTTTTGTTACAACGGAGTCACCTAGTGCAG	4920 fluorescence intensity (a.u.)
CGCCATGGGCGACATCGACATCTACAGCCTCTACACTCCGCGGAGTCACCTAGTGCAG	44200 fluorescence intensity (a.u.)
ACGACGACGACGTCGACGTGTGAACCAGTCAACTGCCACGCGGAGTCACCTAGTGCAG	8590 fluorescence intensity (a.u.)
CCCTTCGTCGACACGCACCCCTGACCTCATATTTTCGCTTCGGAGTCACCTAGTGCAG	5650 fluorescence intensity (a.u.)
TTGATGGCGATCTGCGAGGCCGTGCGGGTCACGGAGCGCGCGGAGTCACCTAGTGCAG	30900 fluorescence intensity (a.u.)
GCATGTTTTGAGTTTGAAAGTTTTAAATTTTGAGTTGAAACGGAGTCACCTAGTGCAG	50200 fluorescence intensity (a.u.)
TAAGCTCCAAAGCCAGCTATAGCATGAGCTCCAAAATATACGGAGTCACCTAGTGCAG	45700 fluorescence intensity (a.u.)
ATGTCGAAAGGCCTATATGGGCCAGATGATGTGTCCAGGGCGGAGTCACCTAGTGCAG	34600 fluorescence intensity (a.u.)
GCCGCTTTTGCGAATTTTGCACGTAGACCCCTTGCCGCCCCGGAGTCACCTAGTGCAG	3330 fluorescence intensity (a.u.)
GTTACATACTGTGATAGTTTGTTTAATGCTAAATCTAGTACGGAGTCACCTAGTGCAG	43300 fluorescence intensity (a.u.)
AATGAGATACTTAGACTTGTGAGGCCCGACGTGTCCAATCCGGAGTCACCTAGTGCAG	4470 fluorescence intensity (a.u.)
TTTCCCCGGTGGATCGTGTTCGGACACGTCGCGGCCCCTCCGGAGTCACCTAGTGCAG	6200 fluorescence intensity (a.u.)
GATTCGCGTCCTCCGTTTGCTTCGCTTCTTCTTCTAGAACCGGAGTCACCTAGTGCAG	3490 fluorescence intensity (a.u.)
TAGAATTTCTCTTCATATAATGCTACGTCATTGCTATATACGGAGTCACCTAGTGCAG	10300 fluorescence intensity (a.u.)
ATGGCGCGCCGCCACGTCACCCCGACTCGCCACGTCAGCACGGAGTCACCTAGTGCAG	65500 fluorescence intensity (a.u.)
AATTCCTCTCTCTCTCTCCCCTCCCATGGCGTCACTGTCGCGGAGTCACCTAGTGCAG	6120 fluorescence intensity (a.u.)
GGTAATGGGAGAGGCTGATGTGGCGTGAAATCTCTTGCGTCGGAGTCACCTAGTGCAG	16800 fluorescence intensity (a.u.)
GCAGCATAGTTAGCTTTATATCTGTTTTACGTCATCACCACGGAGTCACCTAGTGCAG	6330 fluorescence intensity (a.u.)
AAAAGACTGGAATACGTGGCGAACAAACTTTATTACACAACGGAGTCACCTAGTGCAG	6740 fluorescence intensity (a.u.)
GATTAATACGACTACTGTCATACGTACTGTACATGTCATGCGGAGTCACCTAGTGCAG	3720 fluorescence intensity (a.u.)

Sequence	binding signal
AATATGAACTGATAGGATTTGTTTTCACACCATACCAAACCGGAGTCACCTAGTGCAG	59700 fluorescence intensity (a.u.)
CTGCTCCTAGTCACACTTGACAGTTCAGCTTCAGCTCCTCCGGAGTCACCTAGTGCAG	6360 fluorescence intensity (a.u.)
ATTTTATTGGGATCAAATTACCACGTAGGCGCCACGTCAACGGAGTCACCTAGTGCAG	20900 fluorescence intensity (a.u.)
CCTCTCGTGGCATCGCATCGCATCGTGTCCTCTGCGACTGCGGAGTCACCTAGTGCAG	3630 fluorescence intensity (a.u.)
ATTGCCACGTAGGCGCCACGTGGCGCCACATCAGCAAAACCGGAGTCACCTAGTGCAG	40700 fluorescence intensity (a.u.)
TTTATTTCTACCGCCACGTAGGTGCCATGTCAATGTCACGCGGAGTCACCTAGTGCAG	14300 fluorescence intensity (a.u.)
GGGAAACGAGTCAAGCTGACGTGTGCAAGAATCTCCTACACGGAGTCACCTAGTGCAG	13500 fluorescence intensity (a.u.)
CACTCCCATTCCCATCCTCCACATCCCGCGCCATCGACCTCGGAGTCACCTAGTGCAG	3400 fluorescence intensity (a.u.)
GCTAGCTATTGTTGATTTGTCGTGTTGTAATATATACACTCGGAGTCACCTAGTGCAG	4680 fluorescence intensity (a.u.)
CTGCCTCCTGTTCGCGCTCCACGCCACCACTGCCGACGAGCGGAGTCACCTAGTGCAG	4300 fluorescence intensity (a.u.)
TTTAATGATCTTATAAATTGTAATGCTGATAGGTGGTTATCGGAGTCACCTAGTGCAG	3590 fluorescence intensity (a.u.)
TCACCGGTCTCATCCCCGTCATATGCATCCTTATCTCCAACGGAGTCACCTAGTGCAG	4020 fluorescence intensity (a.u.)
TGTGGGGTCCACGTAATGCCACGTCAGCGCAACCTAGGAACGGAGTCACCTAGTGCAG	37100 fluorescence intensity (a.u.)
TAAGATGGAGGAGGCGAGGAGAGTTGCGTAGGATGGAGTGCGGAGTCACCTAGTGCAG	3880 fluorescence intensity (a.u.)
GGCGGCGCCGACGACTCCGCGCCGCTCGGCCTCATCGTCGCGGAGTCACCTAGTGCAG	3190 fluorescence intensity (a.u.)
AAACACGCGGCATGGCGTGCCGCGATGCAGTCGGAGATGGCGGAGTCACCTAGTGCAG	48600 fluorescence intensity (a.u.)
AGACACAGCACACCCACTCACTCTGCTCACTCTCCCATACCGGAGTCACCTAGTGCAG	39100 fluorescence intensity (a.u.)
TATATATGGCCTTTGGTCTGCATAGCTGTCCACGTCATCACGGAGTCACCTAGTGCAG	42200 fluorescence intensity (a.u.)
CTTCCATATATCCTTGTCACAAGCTAGCTCACAAAACTTCCGGAGTCACCTAGTGCAG	4680 fluorescence intensity (a.u.)
GGCGGCGATGGCGGCCGTGCTGACGGACGATTTCCTGCTCCGGAGTCACCTAGTGCAG	3220 fluorescence intensity (a.u.)
GGATGGACGTGTGGGGCCTCGCCGTCAGCATTTGCTCCTTCGGAGTCACCTAGTGCAG	4560 fluorescence intensity (a.u.)
